GPR151 ag: activators of human GPR151, primary screen, cell-based, PathHunter beta-arrestin, luminescence | activation, % at 11.2 µM | G-protein coupled receptor 151 (Homo sapiens), Q8TDV0 | 1% of 650,000 active | PathHunter beta-arrestin GPR151 cells; in the data active = activation above about 4.9%;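 also: 0% = median of compound wells and 100% = cells with positive control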
Target sequence (Q8TDV0 whole entry, looked up): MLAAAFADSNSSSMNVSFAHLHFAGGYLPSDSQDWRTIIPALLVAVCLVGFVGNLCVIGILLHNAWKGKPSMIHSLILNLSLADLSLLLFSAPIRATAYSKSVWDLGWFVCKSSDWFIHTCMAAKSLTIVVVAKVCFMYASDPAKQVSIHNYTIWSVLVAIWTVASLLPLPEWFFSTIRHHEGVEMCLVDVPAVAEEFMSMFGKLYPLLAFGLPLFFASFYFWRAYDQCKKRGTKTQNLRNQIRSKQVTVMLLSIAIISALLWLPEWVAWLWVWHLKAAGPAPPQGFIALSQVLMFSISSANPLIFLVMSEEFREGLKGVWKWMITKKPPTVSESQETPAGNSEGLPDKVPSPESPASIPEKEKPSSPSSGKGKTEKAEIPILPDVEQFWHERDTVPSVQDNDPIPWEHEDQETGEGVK
FBW7 activator: FBW7 E3 ligase activators, primary screen, biochemical, AlphaScreen, human; AID 1259310, 2017; AlphaScreen FBW7–phospho-cyclin E peptide binding, activator screen; normalized activity (activation), % at 26.1 µM; 0.13% of 650,000 active; in the data active = normalized activity above about 1.9%;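 also: purified mutant Fbw7 with reduced substrate affinity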
MITF inh: MITF inhibitors, primary screen, biochemical, AlphaScreen, human; Microphthalmia-associated transcription factor (Homo sapiens), O75030; AlphaScreen MITF homodimerization, bead proximity signal; inhibition, % at 2.6 µM; 0.91% of 650,000 active; in the data active = inhibition above about 50%;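 also: 0% = vehicle wells with protein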
TEAD-YAP block: TEAD-YAP interaction inhibition, primary screen, TEAD-YAP interaction inhibitor project, luminescence, HEK-TIYL cells | TEAD-Gal4/YAP UAS-luciferase luminescence | inhibition, % at 9.12 µM | 1.4% of 640,000 active | AID 1259422, 2018; in the data active = inhibition above about 32%;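 also: 0% = median of test compound wells and 100% = reference inhibitor wells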
GPR151 confirm: GPR151 activators, triplicate retest, confirmation, cell-based, PathHunter beta-arrestin, luminescence; shares compounds with GPR151 ag; 6,700 tested, under 10 active; GPR151 PathHunter beta-arrestin cells, 90 min; % of EA-reagent control over plate median; activation, % at 11.2 µM;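 active = mean percent activation across replicates above the confirmation screen cutoff of 4.91%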
GPR119 counter: GPR119 activators in beta-arrestin cells, counter-screen for GPR151 activator project, cell-based, PathHunter beta-arrestin, luminescence, triplicate; 0.3% of 6,700 active; 90 min; 0 = compound-well median, 100 = enzyme-acceptor control; shares compounds with GPR151 ag; AID 1508611, 2020; activation, % at 11.2 µM;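 active = mean percent activation in the counterscreen above 29.09%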;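 also: counterscreen on off-target GPR119 to flag nonselective hits from the GPR151 activator screen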
Active calls of the source: *; . = not tested or not shown; ! = a repeat was not active. Hits are enriched below; roughly 3.5% of the tested compounds scored in any of these assays.

SMILES	GPR151 ag	FBW7 activator	MITF inh	TEAD-YAP block	GPR151 confirm	GPR119 counter
C[C@]12CC[C@H](O)C[C@H]1CC[C@@H]1[C@@H]2C[C@@H](O)[C@]2(C)[C@@H](C3=CC(=O)OC3)CC[C@]12O	5.7*!	-0.3	-9.4	98.1*	-0.1	108.8*
COc1ccc(CCN(C)Cc2cc(OC)c(OC)cc2[N+](=O)[O-])cc1OC	8.4*	0.0	-13.8	13.3	-0.3	1.3
CN1CCN(Cc2ccc(N(C)C)cc2)CC1	0.7	-0.4	-39.8	-5.9	.	.
Cc1[nH]c2ccccc2c1CCNCc1cccc([N+](=O)[O-])c1	2.3	-0.2	31.9	2.8	.	.
CCOC(=O)C1C2NC(=S)N(c3ccccc3)C1(C)Oc1ccccc12 (centres undefined)	0.8	-0.4	24.2	-4.0	.	.
C=CCOC(=O)C1C2NC(=S)N(c3cccc(Cl)c3)C1(C)Oc1ccccc12 (centres undefined)	10.0*	-0.3	-3.9	-6.7	-0.1	2.3
Cc1ccccc1CN1CCN(C)CC1	0.6	0.0	-6.8	0.9	.	.
COC(=O)COc1ccc(C=C2C(=O)NC(=O)NC2=O)cc1	5.2*	-0.5	-10.1	-6.4	-0.4	1.0
C=CCN1C[C@H](C)N([C@H](c2ccc(C(=O)N(CC)CC)cc2)c2cccc(OC)c2)C[C@H]1C	5.2*	0.0	2.0	.	-0.3	-3.6
Fc1cccc(CN2CCN(c3ccc(Cl)cc3)CC2)c1	0.8	0.0	2.6	7.0	.	.
CCCCC/C=C\C/C=C\C/C=C\C/C=C\CCCC(=O)NCCO	7.1*	.	9.9	.	0.0	-8.4
CN1CCN(c2ccc(/C=C(\C#N)C(N)=O)cc2[N+](=O)[O-])CC1	17.1*	0.2	16.4	0.2	1.3	4.7
COc1ccc(CN2CCN(CCO)CC2)c(OC)c1	0.1	1.1	4.5	10.4	.	.
O=C(O)c1c2c(nc3ccccc13)CCNC2	6.9*	0.0	-2.4	-9.4	1.2	7.8
N#CCC(=O)NN1Cc2ccccc2C1=N	6.8*	0.0	-3.8	1.2	-0.3	7.9
CCOc1ccc(C2SCC(=O)Nc3c2c(=O)[nH]n3C(CC)CC)cc1 (centres undefined)	7.1*	0.2	7.6	0.2	-0.3	-15.0
CN1CCN(Cc2ccc3c(c2)OCO3)CC1	-0.8	0.0	35.2	2.6	.	.
O=C(O)/C=C/CO	-0.6	0.1	9.3	.	.	.
COc1ccc(OC)c(N2Cc3ccccc3C2=N)c1	5.9*	0.0	-13.6	-11.4	0.1	3.4
COc1cccc(CN2CCN(Cc3cccc(OC)c3)CC2)c1	0.1	0.0	6.6	-2.7	.	.
CCN1CCN(Cc2cc(OC)c(OC)cc2Br)CC1	-0.4	0.0	4.1	-1.3	.	.

High-throughput results from PubChem BioAssay.
